# Measured values: paper PMC6919601, “Identification of Plasmodium dipeptidyl aminopeptidase allosteric inhibitors by high throughput screening” (PLoS ONE, 2019)
# The campaign covered roughly 110,000 compounds. About 230 (0.21%) showed an effect of 50% or more. This excerpt belongs to a sample that is enriched for strong results.
# Target: DPAP1 (Plasmodium falciparum, UniProt Q8IIJ9)
# Assay: primary screen, percent inhibition; read by cleavage of a fluorogenic dipeptide substrate; higher = more effect of the substance
# Parameters: species or system P. falciparum D10 trophozoite lysates; single well
# 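Note: 30 min substrate incubation versus DMSO and 10 µM JCP410 controls.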
# Chain of DPAP1 (Q8IIJ9 whole entry, looked up): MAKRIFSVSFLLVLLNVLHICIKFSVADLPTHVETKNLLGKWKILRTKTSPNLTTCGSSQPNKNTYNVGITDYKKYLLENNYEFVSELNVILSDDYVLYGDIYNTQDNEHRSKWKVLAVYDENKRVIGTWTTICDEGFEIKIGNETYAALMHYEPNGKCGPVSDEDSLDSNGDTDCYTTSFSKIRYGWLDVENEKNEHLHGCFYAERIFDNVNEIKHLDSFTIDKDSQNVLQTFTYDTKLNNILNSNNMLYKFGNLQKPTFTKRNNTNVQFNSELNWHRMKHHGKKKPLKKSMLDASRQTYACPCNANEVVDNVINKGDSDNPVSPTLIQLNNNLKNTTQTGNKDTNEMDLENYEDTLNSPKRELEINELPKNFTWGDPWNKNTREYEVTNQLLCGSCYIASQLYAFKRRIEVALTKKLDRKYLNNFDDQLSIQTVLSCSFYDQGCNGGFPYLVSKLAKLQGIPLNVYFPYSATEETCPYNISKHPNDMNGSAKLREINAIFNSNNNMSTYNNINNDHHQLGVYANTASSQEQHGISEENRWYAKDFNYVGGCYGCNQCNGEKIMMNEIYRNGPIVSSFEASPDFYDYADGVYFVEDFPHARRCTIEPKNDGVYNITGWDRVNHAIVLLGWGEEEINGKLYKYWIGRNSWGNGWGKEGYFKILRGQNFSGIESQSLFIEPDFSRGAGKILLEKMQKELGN
row,SMILES,% Inhibition @ 10 uM
1,CS(=O)(=O)N(CC(=O)Nc1ccccc1)c1cccc(F)c1,-10.1%
2,CCOc1ccc(C2CC(=O)N3CN(C4CCCCC4)CSC3=C2C#N)cc1 (stereo not drawn),46.6%
3,COc1ccc(C2=NN3C(C2)c2cc(Cl)ccc2OC3(C)C)cc1 (stereo not drawn),50.9%
4,CCOC(=O)C1=C(O)/C(=C\c2cc(C)n(-c3cc(C)ccc3OC)c2C)N=C1C,3.47%
5,CCc1nnc(NC(=O)CSc2nc(N)nc(SC)c2C#N)s1,-1.68%
6,CC(C)Cc1c(C#N)c(N)nc(SCC(=O)c2ccc(-c3ccccc3)cc2)c1C#N,16.2%
7,CC(NC(=O)c1noc2c1COc1ccccc1-2)c1ccc2c(c1)OCCO2 (stereo not drawn),21.3%
8,CCc1ccc(NC(=O)C2CCN(S(=O)(=O)c3cc(Cl)ccc3Cl)CC2)cc1,-4.06%
9,CCCCn1c2ccccc2c2nnc(S)nc21,36.5%
10,COc1ccc2ccccc2c1C1CC(=O)N2CN(Cc3ccccc3)CSC2=C1C#N (stereo not drawn),35.8%
11,CCc1c(C)sc(NC(=O)Cc2ccc(OC)c(OC)c2)c1C(N)=O,16.2%
12,O=C(O)CSC12CC3CC(CC(C3)C1)C2,-0.415%
13,CN1CCN(C(=O)c2ccc(-c3ccccc3)cc2)CC1,2.6%
14,COC(=O)C(O)(c1ccc(N)cc1)C(F)(F)F (stereo not drawn),0.937%
15,N#CC1=C2SCN(Cc3ccco3)CN2C(=O)CC1c1cccs1 (stereo not drawn),47.7%
16,CC(C)CCNC(=O)c1nnc(-c2ccccc2)o1,-3.34%
17,CC(C)CCNC(=O)c1noc2c1COc1ccccc1-2,88.5%
18,N#Cc1c(-c2ccccc2)cc(C(F)F)nc1S,76.3%
19,O=c1oc2c(cc(NS(=O)(=O)c3ccc(F)cc3)c3ccccc32)s1,-2.54%
20,CCOc1ccc(C2CC(=O)N3CN(C)CSC3=C2C#N)cc1OC (stereo not drawn),47.5%
21,O=C(c1ccccn1)c1conc1C(=O)c1ccc(Br)cc1,3.72%
22,Cc1ccc(CNC(=O)C2CCCN(S(=O)(=O)c3cccc4nonc34)C2)cc1 (stereo not drawn),-0.668%
23,O=C(Nc1cnn(Cc2ccccc2)c1)C1CCCC1,-1.78%
24,N#CC1=C2SCN(Cc3ccccc3)CN2C(=O)CC1c1cccc2ccccc12 (stereo not drawn),51.5%
25,Cc1cc(C)c2c(n1)nn1c(C3CC3)cc(C(F)(F)F)nc21,2.54%
26,CCn1c2ccccc2c2nnc(N3CCC(C)CC3)nc21,-3.1%
27,CN(C)c1ccc(/C=C(\C#N)c2nc(-c3ccc(-c4ccccc4)cc3)cs2)cc1,5.77%

row,SMILES,% Inhibition @ 10 uM
1,Cc1ccc2nc(C)n3c4ccccc4c(NC(=O)c4ccccc4)c3c2c1,-6.87%
2,CCCN(C(=O)c1ccco1)c1nc(-c2cccc(Cl)c2)cs1,11.9%
3,COc1cc(-c2nnc3sc(-c4ccc(C)c(C)c4)nn23)cc(OC)c1OC,29.8%
4,Cc1ccc(C)c(-c2csc(NC(=O)CSc3ccccc3)c2C(N)=O)c1,1.02%
5,CCOC(=O)/C=C(\C)N1N=C2c3cc(OC)ccc3CCC2C1c1ccccc1 (stereo not drawn),2%
6,CCOc1cc(CN2CCSCC2)ccc1O,96.4%
7,Cc1cc(C)n(CC(O)Cn2c3ccccc3c3ccccc32)c(=O)n1 (stereo not drawn),80.2%
8,COCCN1C(=O)/C(=C/c2ccccc2)S/C1=N\c1ccccc1,-4.21%
9,COc1cc(C2CC(=O)N3CN(C)CSC3=C2C#N)cc(OC)c1OC (stereo not drawn),3.77%
10,O=S(=O)(NC1CCc2ccccc21)c1ccc(-n2cnnn2)cc1 (stereo not drawn),-1.07%
11,Cc1ccccc1N1C(=O)/C(=C\c2c(C)[nH]c3ccccc23)C(=O)NC1=S,4.15%
12,CC(C)n1c(-c2ccc(C(=O)N3CCN(C)CC3)cc2)nc2ccccc21,83.9%
13,CCN(Cc1ccccc1)C(=O)c1cc2cc3cc(OC)ccc3nc2s1,50.3%
14,CC(=O)Nc1ccc(Oc2ccc(NC(C)=O)c(NC(C)=O)c2)cc1,70.7%
15,CC(C)Oc1ccc(-c2cc(C(=O)NCCCN3CCOCC3)c3ccccc3n2)cc1,-12.3%
16,COc1cc2c(cc1OC)C(C(=O)N1CCC(C)CC1)C(c1cccnc1)N(C)C2=O (stereo not drawn),1.83%
17,CCOc1ccc(C(=O)NCC2CCN(C(=O)c3ccc(OCC)cc3)CC2)cc1,5%
18,COCCNC(=O)C1CCCN(S(=O)(=O)N(C)C2CCCCC2)C1 (stereo not drawn),-2.86%
19,CCCCCn1c(Br)nc2c1c(=O)[nH]c(=O)n2C,4.41%
20,CCOc1ccc(/C=C2/C=C(c3ccc(C)cc3)OC2=O)cc1OC,1.84%
21,O=[N+]([O-])c1c(NCCO)cc(Cl)c2nonc12,5.66%
22,O=C1NC(=S)NC(=O)C1=Cc1ccccc1OCCO,-6.17%
23,COc1ccc(C(=O)CCNCCC(=O)O)cc1,30.1%
24,COc1ccc2nc3sc(C(=O)NCCN4CCOCC4)cc3cc2c1,3.07%
25,CCSc1nc(-c2cccs2)cc(C(F)(F)F)c1C#N,82.6%
26,O=C(Nc1ccc([N+](=O)[O-])cc1)c1ccc(-c2ccccc2)cc1,2.62%
27,CCC(=O)Nc1ccc(Oc2ccc(NC(=O)CC)c(NC(=O)CC)c2)cc1,8.21%
